Experimental data published in PubChem BioAssay (Tox21).
Results filed as inconclusive are left out. Activity calls are given as the source filed them. Unless noted, the call rests on the fitted dose curve; in most records, active means well fitted curve in the direction sought with a large enough effect in the repeat runs; inconclusive means weak or mixed curves; inactive means no such curve, though single readings can be large; an effect the other way counts as inactive or inconclusive.

What was measured:
[1] = qHTS assay to identify small molecule antagonists of the progesterone receptor (PR) signaling pathway - cell viability counter screen (AID 1346798); further: nearly all actives have a fitted effect of over 50% in size; further: potency means the concentration at half of the fitted maximal effect
Summary of the method: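 Viability was determined by ATP-based luminescence (CellTiter-Glo) in PR-UAS-bla HEK293T cells cultured in 2% charcoal-stripped serum and incubated 16 hr with compounds under R5020 stimulation.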

[2] = qHTS assay to identify small molecule agonists of the progesterone receptor (PR) signaling pathway - cell viability counter screen (AID 1346799; calls by dose curve; further: nearly all actives have a fitted effect of over 45% in size)
Summary of the method: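 Viability was scored by ATP luminescence (CellTiter-Glo, 30 min, room temperature) in the same wells used for the reporter readout, after 16 hr compound exposure of PR-UAS-bla HEK293T cells.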

[3] = qHTS assay to identify small molecule antagonists of the TGF-beta/Smad signaling pathway - cell viability counter screen (AID 1346824); further: nearly all actives have a fitted effect of over 50% in size
Summary of the method: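 SBE-bla HEK 293T cells, incubated overnight, then compound plus 0.25 ng/mL TGF-beta1 (stock added) for 5 hr at 37 C. Viability was read in the same wells by CellTiter-Glo luminescence after 30 min at room temperature.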

[4] = qHTS assay to identify small molecule agonists of the TGF-beta/Smad signaling pathway - cell viability counter screen (AID 1346829); further: top concentration of the series differs between compounds; nearly all actives have a fitted effect of over 45% in size
Summary of the method: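 Tox21 qHTS format: SBE-bla HEK 293T cells treated with DMSO-dissolved compounds for 5 hr; CellTiter-Glo luminescence after 30 min at room temperature.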

[5] = qHTS assay to identify small molecule agonists of the TGF-beta/Smad signaling pathway (AID 1346859; active means well fitted activation curve with a large enough effect in the signal ratio in the repeat runs, not every such curve was filed as active; the % refers to the signal ratio; further: series mostly up to about 77 µM)
Summary of the method: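 Dual-wavelength fluorescence (460/530 nm emission) quantified beta-lactamase expression under the Smad binding element in HEK 293T cells following 5 hr compound treatment at 37 C.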

[6] = Human pregnane X receptor (PXR) small molecule agonists, qHTS cell viability counter screen (AID 1346977); further: nearly all actives have a fitted effect of over 50% in size; further: potency means the concentration at half of the fitted maximal effect
Summary of the method: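 HepG2 cells stably carrying the PXR-Luc reporter are cultured with 5% charcoal-stripped FBS and treated with compounds for 24hr. CellTiter-Fluor is added at 23hr and fluorescence is read after 1hr.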

[7] = Caspase-3/7 induction in HepG2 cells by small molecules, qHTS assay (AID 1346978); further: nearly all actives have a fitted effect of over 15% in size
Summary of the method: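 Wild-type HepG2 cells, 2,000/well, settled 5 hr at 37 C and 5% CO2, then compound-treated for 17 hr; caspase-3/7 activity read by luminescent Caspase-Glo 3/7 after 30 min at room temperature.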

[8] = Caspase-3/7 induction in CHO-K1 cells by small molecules, qHTS assay (AID 1346980); further: nearly all actives have a fitted effect of over 15% in size
Summary of the method: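 Wild-type CHO-K1 cells exposed to compounds for 17hr at 37 C, 5% CO2. Caspase-3/7 activity then measured by Caspase-Glo 3/7 luminescence after 30min at room temperature.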

[9] = Caspase-3/7 induction in HepG2 cells by small molecules, qHTS cell viability counter screen (AID 1346981); further: nearly all actives have a fitted effect of over 30% in size; further: potency means the concentration at half of the fitted maximal effect
Summary of the method: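 Multiplexed with the caspase-3/7 assay: HepG2 cells, 16 hr compound treatment, CellTiter-Fluor viability detection by fluorescence.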

[10] = molecular target: Nuclear receptor subfamily 1 group I member 2 (Homo sapiens) (UniProt O75469); assay: Human pregnane X receptor (PXR) small molecule agonists, qHTS assay (AID 1346982); further: nearly all actives have a fitted effect of over 35% in size; further: potency means the concentration at half of the fitted maximal effect
Summary of the method: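 We seeded PXR-Luc HepG2 cells in assay medium containing 5% charcoal-stripped FBS, added compounds 5 hr later, incubated 24 hr, and read luminescence with ONE-Glo reagent.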

[11] = molecular target: Nuclear receptor subfamily 1 group I member 2 (Rattus norvegicus) (UniProt Q9R1A7); assay: Rat pregnane X receptor (rPXR) activation by small molecules, qHTS assay (AID 1346983); conditions: rPXR luciferase reporter cells, One-Glo luminescence, 24 h; max activation: hits give high values; further: nearly all actives have a fitted effect of over 20% in size
Summary of the method: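 Cell-based rPXR activation assay: rPXR cells, 2,000 per well, rested 5hr at 37 C, then exposed to compounds in DMSO for 24 hr at 37 C. Luciferase activity read by One-Glo luminescence after 30 min at room temperature.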

[12] = molecular target: Nuclear receptor subfamily 1 group I member 2 (Homo sapiens) (UniProt O75469); assay: CYP3A4 induction through human pregnane X receptor (PXR) by small molecules, qHTS assay (AID 1346984); further: nearly all actives have a fitted effect of over 40% in size
Summary of the method: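 qHTS, concentration-response format: HepG2 DPX-2 line, PXR/CYP3A4-luc. Exposure 24 h, 37C. Substrate Luciferin-IPA 3uM final, 3 h. Detection One-Glo, 30 min RT.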

[13] = molecular target: Nuclear receptor subfamily 1 group I member 2 (Homo sapiens) (UniProt O75469); assay: Human pregnane X receptor (PXR) activation by small molecules, qHTS assay (AID 1346985); further: nearly all actives have a fitted effect of over 40% in size
Summary of the method: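 DPX-2 cells (HepG2 co-transfected with a PXR response element and a CYP3A4-promoter luciferase construct) were seeded at 2,000 per well, rested 5 hr at 37C, then exposed to DMSO-dissolved compounds for 24 hr. Activation was read as luciferase luminescence.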

[14] = molecular target: Cytochrome P450 2D6 (Homo sapiens) (UniProt P10635); assay: Cytochrome P450 Family 2 Subfamily D Member 6 (CYP2D6) small molecule antagonists: luciferase reporter qHTS assay (AID 1671196); further: nearly all actives have a fitted effect of over 50% in size; further: potency means the concentration at half of the fitted maximal effect
Summary of the method: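 Luminescence (RLU), read 20 min after detection reagent, indicated CYP2D6 conversion of proluciferin to luciferin during a 1 h NADPH-dependent reaction at room temperature.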

[15] = qHTS assay to identify small molecule agonists of the estrogen receptor alpha (ER-alpha) signaling pathway in the presence of an antagonist - cell viability counter screen (AID 1259386);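 further: series mostly up to about 92 µM; cells exposed to compounds for 22 h at 37 °C before the viability read; nearly all actives have a fitted effect of over 30% in size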
Summary of the method: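 ICI-182,780 at 10.0nM final accompanies the compound titration (15 concentrations, 22hr, 37C) on VM7Luc4E2 cells. The CellTiter-Fluor fluorescence readout runs in the same wells as the luciferase assay.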

[16] = molecular target: Thyrotropin-releasing hormone receptor (Homo sapiens) (UniProt P34981); assay: qHTS assay to identify small molecule antagonists of the thyrotropin-releasing hormone receptor (TRHR) signaling pathway (AID 1346877; active means well fitted inhibition curve with a large enough effect in the repeat runs, not every such curve was filed as active; further: series mostly up to about 51 µM)
Summary of the method: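 Screening used HEK293 cells engineered with TRHR, with a brief 5 min room-temperature compound exposure preceding addition of TRH to 1 nM. The read-out was kinetic calcium-dye fluorescence, concentration-response from 15 doses in triplicate.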

[17] = molecular target: Thyrotropin-releasing hormone receptor (Homo sapiens) (UniProt P34981); assay: qHTS assay to identify small molecule agonists of the thyrotropin-releasing hormone receptor (TRHR) signaling pathway (AID 1346891; calls by dose curve;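 further: HEK293 cells expressing TRHR with calcium dye readout; series mostly up to about 58 µM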)
Summary of the method: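 Kinetic fluorescence (3 min, 1 s intervals) reported intracellular calcium after compound transfer onto TRHR-Hek293 cells pre-loaded with dye for 2 h at 37 °C.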

[18] = Caspase-3/7 induction in CHO-K1 cells by small molecules, qHTS cell viability counter screen (AID 1346979); further: nearly all actives have a fitted effect of over 35% in size; further: potency means the concentration at half of the fitted maximal effect
Summary of the method: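 Seeding: 1,500 CHO-K1 cells/well. Rest: 5hr, 37C. Treatment: compounds in DMSO, 16hr. Read: CellTiter-Fluor, 1hr, fluorescence.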

[19] = molecular target: Progesterone receptor (Homo sapiens) (UniProt P06401); assay: qHTS assay to identify small molecule agonists of the progesterone receptor (PR) signaling pathway (AID 1346784; calls by dose curve; further: nearly all actives have a fitted effect of over 30% in size)
Summary of the method: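 The screen uses PR-UAS-bla HEK 293T cells in charcoal-stripped serum (2%). Compounds are applied for 16 hr at 37C after a 6 hr pre-incubation, and reporter activity is detected with a FRET beta-lactamase substrate after 2 hr at room temperature.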

[20] = molecular target: Progesterone receptor (Homo sapiens) (UniProt P06401); assay: qHTS assay to identify small molecule antagonists of the progesterone receptor (PR) signaling pathway (AID 1346795; active means well fitted inhibition curve with a large enough effect in the signal ratio in the repeat runs, not every such curve was filed as active; the % refers to the signal ratio; further: potency means the concentration at half of the fitted maximal effect)
Summary of the method: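 After 6 hr plating at 37C in 2% stripped-serum medium, PR-UAS-bla HEK293T cells got compounds, then 1 nM R5020. Sixteen hours later, LiveBLAzer substrate was applied for 2 hr at room temperature and fluorescence was recorded.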
On the % scale 0 is the no-effect control and ±100 the full control effect.

Sequence of Nuclear receptor subfamily 1 group I member 2 (Homo sapiens) (O75469 whole entry, looked up): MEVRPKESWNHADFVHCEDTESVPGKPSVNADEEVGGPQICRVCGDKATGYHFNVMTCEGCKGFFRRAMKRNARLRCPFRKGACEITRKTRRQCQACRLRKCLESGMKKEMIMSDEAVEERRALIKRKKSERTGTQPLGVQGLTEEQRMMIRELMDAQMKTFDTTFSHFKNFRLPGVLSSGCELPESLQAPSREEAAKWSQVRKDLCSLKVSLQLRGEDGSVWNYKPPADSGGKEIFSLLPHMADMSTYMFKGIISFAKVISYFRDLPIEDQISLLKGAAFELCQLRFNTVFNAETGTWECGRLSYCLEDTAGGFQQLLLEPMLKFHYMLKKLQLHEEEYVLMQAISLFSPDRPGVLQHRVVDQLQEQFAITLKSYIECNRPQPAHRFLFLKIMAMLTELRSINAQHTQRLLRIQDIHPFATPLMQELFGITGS
Sequence of Cytochrome P450 2D6 (Homo sapiens) (P10635 whole entry, looked up): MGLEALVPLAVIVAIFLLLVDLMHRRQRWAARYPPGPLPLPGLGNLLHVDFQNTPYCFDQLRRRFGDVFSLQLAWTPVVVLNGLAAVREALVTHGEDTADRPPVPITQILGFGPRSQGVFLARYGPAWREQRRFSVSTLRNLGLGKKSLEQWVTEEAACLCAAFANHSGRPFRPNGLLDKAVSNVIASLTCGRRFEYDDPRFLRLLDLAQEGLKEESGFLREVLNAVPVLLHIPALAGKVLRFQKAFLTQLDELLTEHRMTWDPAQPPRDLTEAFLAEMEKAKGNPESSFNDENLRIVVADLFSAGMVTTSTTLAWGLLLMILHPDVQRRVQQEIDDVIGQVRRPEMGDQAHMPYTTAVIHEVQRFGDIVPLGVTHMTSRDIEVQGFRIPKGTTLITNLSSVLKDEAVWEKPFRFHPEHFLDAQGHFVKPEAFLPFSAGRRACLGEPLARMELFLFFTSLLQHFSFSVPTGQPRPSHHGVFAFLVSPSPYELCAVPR
Sequence of Thyrotropin-releasing hormone receptor (Homo sapiens) (P34981 whole entry, looked up): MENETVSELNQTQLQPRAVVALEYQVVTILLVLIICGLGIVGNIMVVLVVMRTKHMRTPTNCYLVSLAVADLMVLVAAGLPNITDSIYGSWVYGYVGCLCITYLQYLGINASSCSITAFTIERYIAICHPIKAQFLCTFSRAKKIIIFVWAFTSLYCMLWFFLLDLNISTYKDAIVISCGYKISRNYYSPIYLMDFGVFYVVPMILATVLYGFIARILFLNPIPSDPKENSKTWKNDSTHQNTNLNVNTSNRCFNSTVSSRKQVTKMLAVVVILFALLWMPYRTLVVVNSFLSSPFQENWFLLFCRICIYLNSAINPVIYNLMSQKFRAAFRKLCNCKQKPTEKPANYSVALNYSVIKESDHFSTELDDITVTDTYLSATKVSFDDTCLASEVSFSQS
Sequence of Nuclear receptor subfamily 1 group I member 2 (Rattus norvegicus) (Q9R1A7 whole entry, looked up): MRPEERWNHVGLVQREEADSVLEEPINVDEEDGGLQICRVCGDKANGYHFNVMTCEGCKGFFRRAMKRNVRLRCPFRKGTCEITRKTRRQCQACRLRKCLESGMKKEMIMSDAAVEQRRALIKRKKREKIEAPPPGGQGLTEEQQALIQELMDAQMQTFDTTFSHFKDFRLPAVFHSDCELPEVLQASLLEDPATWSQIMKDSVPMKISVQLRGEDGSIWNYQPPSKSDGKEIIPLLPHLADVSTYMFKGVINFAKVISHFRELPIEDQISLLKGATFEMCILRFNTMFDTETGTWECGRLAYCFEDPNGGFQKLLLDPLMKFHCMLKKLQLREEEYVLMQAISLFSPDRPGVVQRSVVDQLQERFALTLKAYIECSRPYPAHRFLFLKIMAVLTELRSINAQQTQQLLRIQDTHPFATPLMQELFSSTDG
Sequence of Progesterone receptor (Homo sapiens) (P06401 whole entry, looked up): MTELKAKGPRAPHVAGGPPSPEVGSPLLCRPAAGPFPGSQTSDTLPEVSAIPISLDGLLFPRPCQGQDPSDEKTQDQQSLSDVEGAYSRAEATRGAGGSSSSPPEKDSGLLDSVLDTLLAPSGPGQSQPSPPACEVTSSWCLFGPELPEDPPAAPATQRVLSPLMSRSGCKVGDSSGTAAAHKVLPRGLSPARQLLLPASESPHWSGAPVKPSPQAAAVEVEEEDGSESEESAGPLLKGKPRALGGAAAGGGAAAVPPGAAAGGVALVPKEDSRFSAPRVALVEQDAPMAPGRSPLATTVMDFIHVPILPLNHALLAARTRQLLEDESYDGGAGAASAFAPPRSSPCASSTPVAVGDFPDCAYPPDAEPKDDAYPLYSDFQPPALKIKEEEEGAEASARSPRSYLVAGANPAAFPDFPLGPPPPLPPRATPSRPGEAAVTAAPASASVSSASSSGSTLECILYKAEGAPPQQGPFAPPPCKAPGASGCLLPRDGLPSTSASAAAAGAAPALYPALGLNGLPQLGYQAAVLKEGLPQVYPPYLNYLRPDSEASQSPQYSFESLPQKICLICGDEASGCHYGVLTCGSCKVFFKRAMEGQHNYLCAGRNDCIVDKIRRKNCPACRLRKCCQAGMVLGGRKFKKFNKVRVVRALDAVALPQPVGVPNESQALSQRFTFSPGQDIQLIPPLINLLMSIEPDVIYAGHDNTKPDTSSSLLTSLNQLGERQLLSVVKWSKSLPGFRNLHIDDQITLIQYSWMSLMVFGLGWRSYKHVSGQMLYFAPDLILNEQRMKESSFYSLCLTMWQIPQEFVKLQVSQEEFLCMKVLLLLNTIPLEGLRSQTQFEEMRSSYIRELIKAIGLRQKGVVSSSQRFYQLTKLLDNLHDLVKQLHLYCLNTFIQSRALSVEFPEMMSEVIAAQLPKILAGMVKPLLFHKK

CO/N=C1\CN(c2nc3c(cc2F)c(=O)c(C(=O)O)cn3C2CC2)CC1CN (centres undefined)
inactive: Potency [1] | Potency [2] | outcome [3] | outcome [4] | outcome [5] | Potency [6] | Potency [7] | outcome [8] | Potency [9] | Potency [10] | max activation [11] -0.199% | Potency [12] | Potency [13] | Potency [14]

O=C(CCCN1CCN(c2ccc(F)cc2)CC1)NC1c2ccccc2CSc2ccccc21 (centres undefined)
active: Potency [6] 21.1 µM | Potency [14] 9.77 µM
inactive: Potency [15] | Potency [2] | outcome [3] | outcome [4] | outcome [5] | outcome [16] | Potency [17] | Potency [7] | Potency [18] | outcome [8] | Potency [9] | Potency [10]

Nc1ccc(C(=O)OCCCOC(=O)c2ccc(N)cc2)cc1
inactive: Potency [15] | outcome [3] | outcome [4] | outcome [5] | outcome [16] | Potency [17] | Potency [6] | Potency [7] | outcome [8] | Potency [9]
active: Potency [10] 54.5 µM | Potency [14] 39.9 µM

CC(=O)Oc1ccc2c(c1)CC[C@@H]1[C@@H]2CC[C@]2(C)[C@@H](O)CC[C@@H]12
active: Potency [10] 26.6 µM
inactive: Potency [15] | Potency [2] | outcome [3] | outcome [4] | Potency [17] | Potency [6] | Potency [7] | outcome [8] | Potency [9] | max activation [11] -1.91% | Potency [12] | Potency [14]

CCC1(C)CC(=O)NC1=O (centres undefined)
inactive: Potency [19] | Potency [20] | Potency [1] | Potency [2] | outcome [3] | outcome [4] | outcome [5] | outcome [16] | Potency [6] | Potency [7] | Potency [18] | outcome [8] | Potency [9] | Potency [10] | max activation [11] -2.98% | Potency [12] | Potency [13] | Potency [14]

CN(C)C(=O)Nc1ccc(Oc2ccc(Cl)cc2)cc1
active: Potency [20] 34.4 µM | Potency [18] 54.5 µM | Potency [10] 10.9 µM
inactive: outcome [3] | outcome [4] | outcome [5] | Potency [17] | Potency [6] | outcome [8]

Cc1nccn1-c1ccc(Sc2cccc(C3(C(N)=O)CCOCC3)c2)cc1
inactive: outcome [5] | Potency [17] | Potency [7] | outcome [8]
active: Potency [6] 8.63 µM | Potency [18] 7.7 µM | Potency [10] 13.7 µM | Potency [14] 35.6 µM

Cc1ccc(/C=N/n2c(-c3ccccc3)csc2=S)cc1
inactive: Potency [15] | outcome [5] | outcome [16] | Potency [17] | Potency [6] | outcome [8] | Potency [9] | Potency [14]

CC(COc1ccc(C(C)(C)C)cc1)OS(=O)OCCCl (centres undefined)
active: Potency [6] 12.3 µM | Potency [18] 10.9 µM | Potency [9] 15.4 µM | Potency [10] 9.74 µM
inactive: Potency [15] | outcome [3] | outcome [4] | outcome [5] | Potency [17] | Potency [7] | outcome [8] | Potency [14]

COc1cc2c(N3CCN(C(=O)Nc4ccc(OC(C)C)cc4)CC3)ncnc2cc1OCCCN1CCCCC1
inactive: Potency [19] | Potency [20] | Potency [1] | Potency [2] | outcome [3] | outcome [5] | outcome [16] | Potency [7] | Potency [10]
active: Potency [6] 23.7 µM | Potency [18] 23.7 µM | Potency [14] 15.5 µM

Cc1cc(C(=C2C=CC(=Nc3ccc(S(=O)(=O)O)cc3S(=O)(=O)O)C=C2)c2ccc(Nc3ccc(S(=O)(=O)O)cc3)cc2)ccc1N
inactive: Potency [19] | Potency [20] | Potency [1] | Potency [2] | outcome [3] | outcome [4] | outcome [5] | outcome [16] | Potency [6] | Potency [7] | Potency [18] | outcome [8]

Cc1ccc(S(=O)(=O)NC2CCCCC2)cc1
inactive: Potency [19] | outcome [3] | outcome [4] | outcome [5] | Potency [17] | Potency [6] | outcome [8] | Potency [9] | Potency [14]
active: Potency [20] 27.1 µM

C[C@@H]1C[C@H]2[C@@H]3CCC4=CC(=O)C=C[C@]4(C)[C@@]3(F)[C@@H](O)C[C@]2(C)[C@@]1(O)C(=O)CO
inactive: Potency [15] | outcome [3] | outcome [5] | Potency [6] | Potency [7] | Potency [18] | outcome [8] | Potency [9]

CCC(Cc1ccccc1)(C(=O)c1ccc(N2CCOCC2)cc1)N(C)C (centres undefined)
inactive: Potency [19] | outcome [4] | outcome [5] | outcome [16] | Potency [17] | Potency [7]
active: Potency [20] 48.6 µM | Potency [10] 30.6 µM | Potency [14] 7.96 µM

CCCCC1C(=O)N(c2ccccc2)N(c2ccc(O)cc2)C1=O (centres undefined)
active: Potency [6] 26.6 µM | Potency [18] 3.76 µM | Potency [10] 11.9 µM
inactive: Potency [15] | outcome [3] | Potency [7] | max activation [11] 1.09% | Potency [12] | Potency [13]

NC(=O)N(O)[C@@H]1C=C[C@H](Oc2cccc(Oc3ccc(F)cc3)c2)C1
active: Potency [18] 68.6 µM | Potency [10] 19.3 µM | Potency [14] 5.03 µM
inactive: Potency [19] | outcome [3] | outcome [4] | Potency [7] | outcome [8]

CC1CC(=O)NN=C1c1ccc(NCC(C)(C)NCC(O)COc2cc(Cl)ccc2C#N)cc1 (centres undefined)
active: Potency [10] 26.6 µM | Potency [14] 5.49 µM
inactive: Potency [19] | Potency [20] | Potency [1] | Potency [2] | outcome [3] | outcome [4] | outcome [5] | outcome [16] | Potency [17] | Potency [7] | Potency [18] | Potency [9]

CCOC(=O)CC(=O)C(=O)OCC
inactive: outcome [3] | outcome [4] | outcome [5] | outcome [16] | Potency [17] | Potency [6] | Potency [7] | Potency [18] | Potency [9] | Potency [14]
active: Potency [1] 15.4 µM

Cc1nc2ccccn2c(=O)c1CCN1CCC(C(=O)c2ccc(F)cc2)CC1
active: Potency [14] 4.36 µM
inactive: Potency [19] | Potency [20] | Potency [1] | Potency [2] | outcome [3] | outcome [4] | outcome [5] | outcome [16] | Potency [7] | Potency [18] | Potency [9] | Potency [10]
